High-throughput results as filed in PubChem.
MsrA inhibitor = bovine MsrA inhibition | inhibition, % at 15.5 µM | purified bovine MsrA, absorbance read-out | 360,000 compounds, 0.75% hits; in the data active = inhibition above about 4.5%;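 also: 0% = vehicle wells with enzyme and 100% = reference inhibitor wells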
NadD block = blocks S. aureus nicotinate mononucleotide adenylyltransferase; 360,000 compounds, 0.78% hits; inhibition, % at 20 µM; purified NadD enzyme, colorimetric absorbance read-out; in the data active = inhibition above about 26%
DAGLB inh = diacylglycerol lipase beta (human) inhibition. 340,000 compounds, 0.059% hits. Q8NCG7. HEK293T DAGLB membrane lysate, EnzChek fluorogenic substrate. inhibition, % at 5.17 µM; in the data active = inhibition above about 34%;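 also: 0% = enzyme with vehicle and 100% = wells lacking enzyme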
Target sequence (Q8NCG7 whole entry, looked up): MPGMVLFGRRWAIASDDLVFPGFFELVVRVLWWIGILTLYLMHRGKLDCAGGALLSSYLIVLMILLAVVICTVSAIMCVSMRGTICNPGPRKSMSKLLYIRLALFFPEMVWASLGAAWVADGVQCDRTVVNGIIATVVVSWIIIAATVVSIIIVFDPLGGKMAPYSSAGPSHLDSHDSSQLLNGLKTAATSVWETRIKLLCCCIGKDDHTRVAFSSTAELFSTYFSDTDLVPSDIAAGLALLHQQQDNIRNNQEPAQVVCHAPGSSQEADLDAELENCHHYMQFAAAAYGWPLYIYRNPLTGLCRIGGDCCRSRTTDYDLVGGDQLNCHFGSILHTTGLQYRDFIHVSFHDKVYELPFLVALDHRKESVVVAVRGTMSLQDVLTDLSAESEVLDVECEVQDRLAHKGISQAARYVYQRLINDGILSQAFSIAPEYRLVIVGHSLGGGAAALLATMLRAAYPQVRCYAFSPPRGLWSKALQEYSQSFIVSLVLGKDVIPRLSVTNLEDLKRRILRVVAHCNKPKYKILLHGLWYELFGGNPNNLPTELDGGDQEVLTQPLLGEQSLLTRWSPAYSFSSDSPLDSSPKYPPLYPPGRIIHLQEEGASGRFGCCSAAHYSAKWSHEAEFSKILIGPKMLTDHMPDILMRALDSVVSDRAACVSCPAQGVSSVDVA
rCAG RNA binder = binds r(CAG) RNA repeats. inhibition, % at 3 µM. 370,000 compounds, 1.3% hits. r(CAG) RNA repeat, TO-PRO-1 dye displacement fluorescence;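 active = inhibition above the plate cutoff, the mean of all test compounds on that plate plus 3 SD, cut at about 35% in these data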;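 also: 0% = DMSO alone and 100% = 100 µM mitoxantrone as full dye displacement; higher means more dye released from RNA so lower well fluorescence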
MsrA act = activators of bovine methionine sulfoxide reductase A; activation, % at 10.6 µM; purified bovine MsrA, absorbance read-out; 360,000 compounds, 0.3% hits; AID 602163; in the data active = activation above about 7.5%;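 also: 0% = vehicle and 100% = reference activator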
Pemphigus Ab inh = inhibitors of pemphigus antibody binding to human desmoglein-3 | P32926 | DSG3-coupled beads, scFv-anti-DSG3-GFP binding, flow cytometry; stronger effect = lower value | binding (percent of control), % at 10 µM | 310,000 compounds, 0.48% hits | AID 588358;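 active = binding more than 3 SD below its plate's average and above zero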
rCAG bind conf = r(CAG) RNA repeat binding, confirmation; shares compounds with rCAG RNA binder; TO-PRO-1 dye displacement fluorescence; inhibition, % at 3 µM; 4,300 compounds, 70% hits;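 active = inhibition above a per-plate cutoff, the mean inhibition of sample wells plus 3 SD, cut at about 35% in these data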;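 also: loss of TO-PRO-1 fluorescence as compound displaces dye from 1x1 AA loop RNA; 0% = DMSO only wells and 100% = 100 µM mitoxantrone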
dCAG dye counter = disrupts DNA CAG TO-PRO-1 complex, flagging rCAG hits; d(CAG) DNA oligo TO-PRO-1 dye displacement, fluorescence; 4,300 compounds, 94% hits; inhibition, % at 3 µM; shares compounds with rCAG RNA binder;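 active = inhibition above its plate's cutoff, the mean test-well inhibition plus 3 SD, cut at about 4.8% in these data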;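 also: 0% = DNA dye mix with DMSO and 100% = 100 µM mitoxantrone; hits displace the dye from DNA and so lower well fluorescence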
DNA CAG DR = counter-screen for rCAG binders: inhibitors of DNA CAG TO-PRO-1 complex | shares compounds with rCAG RNA binder | DNA CAG/GTC duplex TO-PRO-1 dye displacement fluorescence | IC50, µM | 250 compounds, 20% hits; in the data active = IC50 below about 10 µM
Active calls of the source: *; nt = not tested or not shown. The list is not random: actives were taken first. Their share in the collection is about 3.2%.

SMILES	MsrA inhibitor	NadD block	DAGLB inh	rCAG RNA binder	MsrA act	Pemphigus Ab inh	rCAG bind conf	dCAG dye counter	others
OC(c1ccccc1)(c1ccccc1)C1CCN(CCCNc2ccccc2Br)CC1	nt	nt	nt	1.9	nt	nt	nt	nt
Cc1c(C)n(Cc2ccc(-c3ccccc3C(=O)O)cc2)c2ccc(C(=O)N[C@@H](C)c3ccc([N+](=O)[O-])cc3)cc12	nt	nt	nt	73.5*	nt	nt	74.4*	34.8*
O=C(CN(C(=O)OCC1c2ccccc2-c2ccccc21)[C@@H](Cc1ccccc1)C(=O)O)OCc1ccc(C(=O)NCc2ccccc2)cc1	nt	nt	nt	60.8*	nt	nt	69.6*	27.4*	DNA CAG DR=>29.9
COc1ccc(NS(=O)(=O)c2cc([N+](=O)[O-])ccc2NN=Cc2ccccc2OCC(=O)O)cc1	0.0	18.9	8.4	84.7*	-2.3	101.3	88.4*	62.5*
CSc1cccc(NC(=O)CNC(=O)c2ccc3c(c2)OCO3)c1	-0.8	-2.4	-0.4	2.2	0.4	113.5	nt	nt
CC(/C=C1\SC(=S)N(CCCC(=O)Nc2ccc(C(=O)O)cc2)C1=O)=C\c1ccccc1	-0.1	25.5	6.4	73.8*	-7.1	121.4	85.1*	53.4*
CCN(CC)C(=O)CSc1nc2c(sc(=S)n2-c2ccccc2)c(=O)n1-c1ccc(OC)c(OC)c1	1.3	-5.6	0.5	-1.1	-2.2	99.6	nt	nt
O=C(CSc1nnc(-c2cnccn2)n1-c1ccccc1)Nc1ccc2c(c1)OCCO2	nt	nt	nt	0.9	nt	nt	nt	nt
CCCNCc1cc(OC)c(OCC(=O)NCCc2ccccc2)cc1Br	-1.8	-12.1	-0.2	-2.6	-2.4	97.3	nt	nt
O=C(NC(=S)Nc1cccc2c(O)cccc12)c1ccccc1[N+](=O)[O-]	0.1	9.2	2.5	39.1*	-1.9	118.5	12.0	7.3*
C[C@H](O)[C@@H]1CN2CCc3c([nH]c4c(-c5ccc6c(c5)OCO6)cccc34)[C@@H]2C[C@@H]1N(C)C(=O)Nc1ccccc1	nt	nt	nt	12.9	nt	nt	nt	nt
O=C(O)c1cc(O)c2c(c1)[C@@H]([C@H]1c3cc(C(=O)O)cc(O)c3C(=O)c3c(O[C@@H]4O[C@H](CO)[C@@H](O)[C@H](O)[C@H]4O)cccc31)c1cccc(OC3O[C@H](CO)[C@@H](O)[C@H](O)[C@H]3O)c1C2=O (stereo partly specified)	0.3	29.5	5.4	100.2*	-3.6	-1.1*	86.0*	52.1*
COc1ccc(C(C)c2cn(C)c3ccccc23)cc1 (stereo unspecified)	nt	nt	nt	5.0	nt	nt	nt	nt
COc1ccc(CN2CCC(CNC(=O)Nc3ccc(Cl)cc3)CC2)cc1	nt	nt	nt	3.8	nt	nt	nt	nt
CCn1c(CNC(=O)c2ccccc2F)nnc1SCC(=O)NC1CCCCC1	-0.2	2.9	-0.6	-3.8	3.0	83.8	nt	nt
Cc1ccc(S(=O)(=O)/N=C2/NC(=O)/C(=C/c3ccncc3)S2)cc1	0.5	nt	nt	4.2	nt	nt	nt	nt
O=C(O)COc1ccc(/C=C2\SC(=Nc3ccccc3)N(c3ccccc3)C2=O)cc1	1.6	2.1	4.5	14.2	-3.3	95.3	nt	nt
O=C(COc1ccc2c(-c3ccccc3)cc(=O)oc2c1)N[C@@H](Cc1c[nH]c2ccc(O)cc12)C(=O)O	2.9	0.1	0.7	36.7*	-2.1	95.2	39.2*	12.9*
Cc1cn(-c2cc(NC(=O)c3ccc(C)c(Nc4nccc(-c5cccnc5)n4)c3)cc(C(F)(F)F)c2)cn1	nt	nt	nt	1.8	nt	nt	nt	nt
O=C(N/N=C/c1ccc([N+](=O)[O-])o1)c1sc2ccccc2c1Cl	3.4	17.1	-1.2	35.9*	0.2	81.8*	38.5*	17.9*
O=C1N=c2ccccc2=C1c1sc(NS(=O)(=O)Cc2ccccc2)nc1O	1.5	6.1	12.0	34.3	-2.1	92.5	nt	nt
O=C(CCN1C(=O)S/C(=C\c2ccccc2)C1=O)Nc1ccc(S(=O)(=O)Nc2nccs2)cc1	2.9	28.8	4.8	76.8*	-3.7	109.2	73.8*	39.3*
CCOc1ccc(NS(=O)(=O)c2ccc(NS(=O)(=O)c3ccc(SC)cc3)cc2)cc1	1.5	-1.5	1.4	48.6*	-6.6	98.5	54.6*	18.2*
O=C(COc1ccccc1/C=C\c1[nH]c(=O)[nH]c(=O)c1[N+](=O)[O-])Nc1ccccc1	3.4	1.1	12.2	68.3*	-9.7	109.2	43.0*	14.2*
CC1(C(=O)NS(=O)(=O)c2cccc(C#N)c2)CCN1C(=O)c1cccc2ccccc12 (stereo unspecified)	-0.1	-5.6	nt	9.0	0.1	nt	nt	nt
SMILES	MsrA inhibitor	NadD block	DAGLB inh	rCAG RNA binder	MsrA act	Pemphigus Ab inh	rCAG bind conf	dCAG dye counter	others
CCCCc1cc(=O)oc2c(C)c(OCC(=O)N3CCC(C(=O)O)(c4ccccc4)CC3)ccc12	2.0	8.8	2.8	39.8*	-1.1	100.9	51.8*	12.9*
Cn1c(=O)c2cc(S(=O)(=O)N3CCN(c4ccccc4Cl)CC3)ccc2n(C)c1=O	nt	nt	nt	9.3	nt	nt	nt	nt
O=C(NCCCCO)c1c(-c2ccccc2)oc2c1C(OCCCCCO)CCC2 (stereo unspecified)	1.6	-1.7	nt	-0.5	-12.1	nt	nt	nt
COc1ccc(OC)c(C2C(C(=O)c3ccc(C)o3)=C(O)C(=O)N2c2cc(C)on2)c1 (stereo unspecified)	2.9	0.5	2.1	7.3	-4.4	125.8	nt	nt
O=C(NCc1ccco1)c1sc(=S)n2c1[nH]c(=O)c1ccccc12	1.1	5.6	12.9	61.9*	-1.9	98.7	65.5*	22.4*
O=C(CSc1nnc(-c2ccncc2)n1-c1ccccc1)Nc1cccc2ccccc12	nt	nt	nt	5.3	nt	nt	nt	nt
C=CCNC(=O)c1onc(CSc2ccc(C(C)C)cc2)c1C(=O)O	-0.2	-1.5	12.1	37.8*	-0.2	99.4	24.5	3.7
Cc1[nH]n(-c2ccccc2)c(=O)c1C1(C(F)(F)F)C(=O)N(c2ccccc2)C2=C1C(=O)CC(C)(C)C2 (stereo unspecified)	2.0	2.1	4.2	35.9*	-3.4	103.9	22.2	7.3*
COc1cccc(/C=C2\SC(=S)N(N3CCOCC3)C2=O)c1OC	0.3	-10.8	-9.1	-1.8	-4.4	96.0	nt	nt
Cc1ccc(N=C2S/C(=C/c3cccc(OCC(=O)O)c3)C(=O)N2C)cc1C	3.0	3.5	-1.8	58.0*	-11.8	115.5	64.2*	22.7*
COc1cc(/C=C2\SC(=S)N(C(C(=O)O)c3ccccc3)C2=O)cc(OC)c1OC (stereo unspecified)	1.9	5.5	5.5	56.0*	-13.3	102.7	64.3*	24.4*
COc1ccc2c(c1)Cc1cc(NC(=O)c3ccccc3-c3ccccc3C(=O)O)ccc1-2	2.5	1.7	9.5	63.3*	-6.0	103.2	65.7*	28.3*
O=C(c1ccncc1)N1CC[C@H]2[C@H](CCCN2Cc2cc(F)cc(F)c2)C1	nt	nt	nt	0.6	nt	nt	nt	nt
